For 74 compounds, INHIBITION results are on record in ChEMBL document CHEMBL4513216, “Probing the Open Global Health Chemical Diversity Library for Multistage-Active Starting Points for Next-Generation Antimalarials” (ACS Infect Dis, 2020).

About 2,100 (3.2%) of roughly 65,000 compounds showed an effect of 50% or more. The median lay at about -52%. What follows is part of a selection rich in strong results, with near analogues and random picks from the rest.

For the experiment, the system named is Plasmodium falciparum. In words: Screen against P. falciparum Asexual Blood Stage (ABS), at 5uM. The class given is functional, Dd2. As to conditions: tested at 5 uM.
For `Cc1nn(C)c(C)c1C(C(=O)O)N1CC=C(c2ccccc2)CC1` (centres undefined), the INHIBITION is -74.2%.

In the case of `Brc1cccc(C2(CNCc3cc[nH]c3)CCOCC2)c1`, the INHIBITION was 83.1%.

With `c1ccc(CO[C@@H]2C[C@H]3CN(c4ncccn4)CCN3C2)nc1`, the INHIBITION is given as -38.6%. `COCCn1cc(C(=O)Nc2nc3c(s2)CCC3)c2ccccc21`: the INHIBITION is -78.7%. On to `CN1[C@@H](C(=O)NCC2CC2)C[C@@H]2CN(c3ncccn3)C[C@@H]21`, for which the INHIBITION is on record as 13.9%.

With `Cc1cnc(N2CCN(C)c3ncccc3C2)nc1`, the INHIBITION is listed as -91.5%. Take `Fc1ccc2c(C3=CCN(Cc4nnc(C5CCC5)o4)CC3)c[nH]c2c1`: the INHIBITION was found to be 83.9%. With `COc1cc(CNCC(O)c2ccc(C)cc2)cc2c1OCO2` (centres undefined) the figure was 74%.

For the compound `CCCc1nc(N2CCCC3(CCNC3)C2)c2cnn(C)c2n1` (centres undefined), the INHIBITION was -53.5%. `Cc1ccc(N2CC[C@@H]3CN(Cc4cc[nH]n4)C[C@@H]3C2)nn1`: the INHIBITION is -19.6%.

As to `c1cncc(C(Cn2cnnc2)N2CCOCC2)c1` (centres undefined), the INHIBITION is listed as -88.3%. In the case of `Cc1noc(C)c1CN1C[C@@H]2CN(C(=O)c3cscn3)C[C@@H]2C1` it was -82.3%.

Regarding `COCCN(C)C[C@@H]1CCC[C@@H]2CN(Cc3ccc(OC)nc3)C[C@@H]21`, the INHIBITION is recorded as 79.6%. In the case of `COc1ccc2[nH]c(C[C@@H]3C[C@@H](C(C)C)[C@H](CN(C)C)C=C3C)nc2c1` it was 78.9%. `CN(C)C1Cc2ccccc2N(S(=O)(=O)c2cccc(C#N)c2)C1` (centres undefined): the INHIBITION is listed as 76.6%.

Consider `CN(C)CCCn1ccnc1C1CCCN(c2ncc(Cl)cc2F)C1` (centres undefined), for which the INHIBITION worked out at 84.4%.

For the compound `CCCN1CC[C@@H]2OC[C@H](C(=O)Nc3cccnc3)C[C@@H]2C1`, the INHIBITION is -131%. With `Cc1nc(CN2CCN3C[C@H](Oc4cncnc4)C[C@H]3C2)cs1` the figure was -50.1%; with `COCCN1CCCC12CCCN(c1ncccn1)C2` (centres undefined), -47.3%; with `Cc1cc(C)cc(CN2C[C@H]3COC[C@H](N4CCN(C)CC4)[C@H]3C2)c1`, 94.1%. In the case of `CNCCc1nc2cc(Cl)ccc2[nH]1` it was -71%. With `Cn1cc(CN2C[C@H]3CCC[C@@]3(COc3ccccn3)C2)cn1` the figure was 66.1%. Consider `O=S(=O)(C1CC1)N1CCOC2(CCCN(Cc3ccccn3)C2)C1` (centres undefined), for which the INHIBITION was -97.5%. As to `Cc1cnc(N2CC[C@H]3[C@H](C[C@@H](CN(C)C)N3C)C2)nc1`, the INHIBITION was -51.8%. With `COc1ccc(C(=O)C2CCCN(Cc3cnn(C)c3C)C2)c(OC)c1` (centres undefined) the figure was 39.5%; with `Cc1ccc(C(CCNCCCN(C)C)C2CCOC(C)(C)C2)cc1` (centres undefined), 83.6%. With `Cc1ccc2nc(C)c(C)c(C(=O)N[C@H]3COC[C@@H]3N3CCCC3)c2c1` the figure was -47.2%; with `c1ccc(CO[C@@H]2CN(Cc3ccoc3)[C@@H]3COC[C@@H]32)nc1`, -37.1%.

Regarding `Cc1cc2nc(-c3cn(C4CCNCC4)nn3)[nH]c2cc1C`, the INHIBITION is 87.5%. In the case of `c1[nH]c(CC2CCCC2)nc1CN1CCCC2(CCOC2)C1` (centres undefined) it was 82.2%. `CC(C)N(C)Cc1cncc2c1CCN(CC(=O)N(C)C)C2`: the INHIBITION is -31.3%. As for `c1cc([C@H]2C[C@@H]3CCN(Cc4nccs4)C[C@H]3O2)ncn1`, the INHIBITION is recorded as -99.9%.

Regarding `Cc1cccc(CN2CC[C@@H]3[C@@H]2CCN3C(=O)c2cnoc2C)n1`, the INHIBITION is recorded as -26.9%. Consider `COc1cc(C2SCC(=O)Nc3[nH]ncc32)cc2c1OCO2` (centres undefined), for which the INHIBITION is on record as -86.5%.

As for `CC(=O)C1(c2ccccc2)CCN(C(=O)CC2CNCCO2)CC1` (centres undefined), the INHIBITION turned out to be -44.7%.

With `Cc1ccc2c(c1)CCC21CCN(CCO)CC1`, the INHIBITION is 15.4%. With `CN1CCN(Cc2ccccc2CNC(=O)c2ccc(Cl)cc2F)CC1` the figure was 77.2%; with `COC(=O)c1ccc(C2SCC(=O)Nc3ccsc32)cc1` (centres undefined), -80.9%.

With `CCS(=O)(=O)N1CCOC2(CCCN(Cc3ccccn3)C2)C1` (centres undefined), the INHIBITION was -69.2%.

With `Cn1cc(CN2CC[C@]3(C[C@H](OCc4ccccn4)CO3)C2)cn1`, the INHIBITION is -37.1%. With `NCC1(c2cccc(C(F)(F)F)c2)CCCCC1` the figure was 2.74%; with `Cc1ccc(-n2nnc(CC(=O)N3CCN(C4CC4)CC3)c2C)cc1`, -35.9%; with `CN1CCO[C@@H]2CN(C(=O)c3ccc4ncccc4c3)CC[C@@H]2C1`, -46.1%. In the case of `Cc1cc(C)c2cc(CNCc3ccco3)c3nn(C)c(=O)n3c2c1`, the INHIBITION is given as 75.5%. In the case of `OCCN1CCC2(CC1)CC(NCc1ccccn1)c1ccccc1O2` (centres undefined) it was 70.8%; in that of `CN(C)c1cc(C2CCCNC2)ccn1` (centres undefined), -11.8%. With `CC(O)CN1CCN(C(=O)Cc2ccccc2Cl)CC1` (centres undefined) the figure was -179%; with `O=C(c1ccncc1)N1CCN2C[C@H](Oc3cccnc3)C[C@H]2C1`, -77%; with `O=C(C1CCCCC1)N1CCC2(CC1)OCCO2`, -149%. In the case of `Cc1ncc(CN2C[C@H]3CC(OCc4ccccc4)C[C@H]3C2)cn1` (some centres undefined) it was -74.6%; in that of `C[C@@H]1C[C@@H]2CCN(Cc3nccs3)C[C@H]2O1`, -26.9%.

Regarding `Cn1cc(C(=O)N2CC[C@@H]3[C@@H]2CCN3Cc2ccncc2)cn1`, the INHIBITION is given as -137%. For `Cc1c(C)n(CC(O)CN2CCC(C)CC2)c2c(Cl)cccc12` (centres undefined), the INHIBITION came out at 83%. In the case of `COCc1cncc2c1CCN(Cc1ccccn1)C2` it was -65.2%.

Consider `COc1cc(N2CCN(CC3CC3)c3nc(C)ccc3C2)ncn1`, for which the INHIBITION is listed as -65.6%. In the case of `CC(C)n1ccnc1C1CCCN(c2ccnc3ccccc23)C1` (centres undefined) it was 84%. In the case of `CO[C@H]1CN(C(C)C)C[C@@H]1NC(=O)c1cc(-c2ccccc2O)n[nH]1` it was 90%; in that of `Cc1cc(NCCc2c[nH]cn2)nc(-c2cccnc2)n1`, -108.15%; in that of `Cc1cc(N2CCCC(c3[nH]ncc3Cc3ccccc3)C2)nc(N)n1` (centres undefined), 73.6%. In the case of `COc1cc(F)ccc1C(C(=O)O)N(C)CCN1CCCC1` (centres undefined) it was 72.3%.

On to `Cc1cccc(CN2CC[C@H]3[C@H]2CCN3C(=O)c2cnn(C)c2)n1`, for which the INHIBITION is given as -5.92%. In the case of `O=C1CC2(CCN(Cc3ccc(Cl)s3)C2)C(=O)N1` (centres undefined) it was -155%; in that of `CC(c1ccccc1F)N1CCN(C(=O)Cc2ccncc2)CC1` (centres undefined), -41.8%; in that of `c1cnc(N2CCC3(COCCN(CC4CCOCC4)C3)C2)nc1` (centres undefined), -26.6%. In the case of `O=C(C1CCC1)N1C[C@H]2CNC[C@H]2C1` it was -30.2%; in that of `O=C(C1CCC1)N1CCC2(CC1)CNCCO2`, -16.3%. In the case of `c1ccn2c(C3CCCN(c4ncnc5c4CCNC5)C3)nnc2c1` (centres undefined) it was 76.2%; in that of `CC(C)c1ncc2c(n1)CN(CCCc1nc3ccccc3o1)CC2`, 70.3%; in that of `CC(C)c1nccc(C2(c3ccccc3Cl)CCNCC2)n1`, 83.4%.

As to `O=C(NCCN1CCCCC1)C(c1ccccc1)N1CCCC1` (centres undefined), the INHIBITION is 80%. In the case of `O=C1[C@@H]2CCN(Cc3ccoc3)C[C@@H]2OCCN1c1cccnc1`, the INHIBITION was 23.5%. Regarding `O=C1CO[C@H]2CN(Cc3ccccc3Br)C[C@@H]2N1`, the INHIBITION is listed as 7.05%. Regarding `COc1cc(CNC(C)Cn2cccn2)cc2c1OCO2` (centres undefined), the INHIBITION was -32.2%. In the case of `CC(C)(C)c1n[nH]c(C2CN(CC3CCC3)CCO2)n1` (centres undefined) it was -108%.
